Experimental data published in PMC4336329 (PLoS ONE, 2015).
Screen size: about 310,000 compounds; about 14,000 (4.5%) showed an effect of 50% or more. The effect is printed as a negative number. The sample as a whole holds a higher share of strong results than the screen did.

The compounds below were run against human ether-à-go-go-related gene (hERG) potassium channel (human, UniProt Q12809) (assay: primary screen, population patch clamp on CHO cells stably expressing hERG; higher = less effect of the substance).
Sequence of human ether-à-go-go-related gene (hERG) potassium channel (Q12809 whole entry, looked up): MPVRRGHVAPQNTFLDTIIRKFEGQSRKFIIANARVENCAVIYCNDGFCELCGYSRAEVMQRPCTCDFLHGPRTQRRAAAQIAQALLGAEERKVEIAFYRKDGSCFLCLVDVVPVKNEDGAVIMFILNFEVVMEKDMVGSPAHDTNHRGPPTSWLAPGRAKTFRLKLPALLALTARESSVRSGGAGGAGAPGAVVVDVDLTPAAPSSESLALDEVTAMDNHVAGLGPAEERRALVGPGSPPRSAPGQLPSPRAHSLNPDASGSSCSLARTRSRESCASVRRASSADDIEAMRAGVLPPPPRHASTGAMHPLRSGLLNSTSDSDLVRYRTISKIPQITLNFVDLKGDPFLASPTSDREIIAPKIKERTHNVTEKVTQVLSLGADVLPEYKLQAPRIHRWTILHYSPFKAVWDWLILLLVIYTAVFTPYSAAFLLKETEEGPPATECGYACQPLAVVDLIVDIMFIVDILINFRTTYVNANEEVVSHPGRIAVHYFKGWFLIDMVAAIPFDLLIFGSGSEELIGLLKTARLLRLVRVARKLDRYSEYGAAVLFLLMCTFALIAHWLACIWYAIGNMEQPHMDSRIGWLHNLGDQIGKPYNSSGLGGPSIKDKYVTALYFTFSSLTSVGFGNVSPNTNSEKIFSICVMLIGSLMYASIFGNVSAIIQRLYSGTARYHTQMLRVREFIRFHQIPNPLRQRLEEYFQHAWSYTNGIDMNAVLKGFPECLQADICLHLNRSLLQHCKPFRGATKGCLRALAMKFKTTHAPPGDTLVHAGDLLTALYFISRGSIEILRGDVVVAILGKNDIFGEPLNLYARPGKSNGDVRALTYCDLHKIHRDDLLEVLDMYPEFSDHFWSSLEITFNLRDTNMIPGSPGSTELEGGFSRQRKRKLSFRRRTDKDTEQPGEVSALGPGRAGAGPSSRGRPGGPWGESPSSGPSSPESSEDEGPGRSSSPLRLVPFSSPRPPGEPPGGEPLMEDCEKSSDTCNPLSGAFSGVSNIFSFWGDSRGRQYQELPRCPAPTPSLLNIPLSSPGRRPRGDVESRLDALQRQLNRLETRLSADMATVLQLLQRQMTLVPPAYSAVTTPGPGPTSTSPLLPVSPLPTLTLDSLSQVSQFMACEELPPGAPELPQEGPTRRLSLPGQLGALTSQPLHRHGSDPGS
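Also: peak tail current of the secondary pulse compared with the same well before compound.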

Compound	hERG current change (%, negative = inhibition) at 10uM [%]
CCOC(=O)c1c(C)n(C)c2ccc(O)c(CN3CCN(C)CC3)c12	-3.46
O=c1cc(-c2ccc(O)c(O)c2)oc2cc(O)c(C3OC(CO)C(O)C(O)C3O)c(O)c12 (stereo not drawn)	3.72
O=C(Nc1ccccc1C(=O)Nc1ccc2c(c1)OCO2)c1cccs1	3.6
Fc1ccc(C2C3=C(Nc4ncnn42)c2ccccc2OC3c2ccncc2)cc1 (stereo not drawn)	-60.4
CCN(CCCNC(=O)c1cc2c(-c3cccc(OC)c3)nn(C)c2s1)Cc1ccccc1	-68.1
CNC(=O)c1ccc(NC(=O)c2cc(S(=O)(=O)N3CCOCC3)ccc2N2CCCC2)cc1	7.71
CN(C)CCCN(C(=O)c1cc(-c2cccs2)nc2ccccc12)c1nc2c(F)cccc2s1.Cl	-48.8
Cn1c(=O)c2c(nc(OCc3cccnc3)n2Cc2ccccc2)n(C)c1=O	-32.8
COc1cc(O)c(C(CC(=O)N2CCOCC2)c2ccc3c(c2)OCO3)c(OC)c1 (stereo not drawn)	7.98
COc1ccccc1CCN=C(N)NS(=O)(=O)c1ccc(C)c(C)c1	9.37
C[C@]12C=CC(=O)C=C1CC[C@H]1[C@@H]3C[C@@H](O)[C@](O)(C(=O)CO)[C@@]3(C)C[C@H](O)[C@@]12F	6.23
CC(C)C(NC(=O)c1ccccc1)C(=O)OCC(=O)N1CCN(c2ccccc2)CC1 (stereo not drawn)	-2.47
Cc1ccc2[nH]c(=O)c(CN(CCO)C(=O)NCc3ccccc3)cc2c1	7.55
COc1ccc(C(CC(=O)NCCN2CCOCC2)NS(=O)(=O)c2ccc(C)cc2)cc1 (stereo not drawn)	5.28
COc1cccc(CNC(=O)CC2C(=O)NCCN2CCCc2ccccc2)c1 (stereo not drawn)	-6.17
Cc1[nH]c(=O)[nH]c(=O)c1S(=O)(=O)N1CCOCC1	3.26
COc1ccc(N(C(C)C(=O)N/N=C/c2ccc(OC)c(OC)c2)S(C)(=O)=O)cc1 (stereo not drawn)	5.24
O=C(Cn1ncc2c3ccccc3n(Cc3ccc(Cl)cc3)c2c1=O)NCCCN1CCCC1=O	-34.5
CC(C)N(CC#CC(O)(c1ccccc1)c1ccccc1)CCO	-28.1
CC[C@]12CCCN3CCc4c(n(c5ccccc45)[C@](O)(C(=O)OC)C1)[C@@H]32	-72.4
Cc1cc(C(=O)Nc2ccccc2C)n(-c2ccccc2)n1	16.5

Compound	hERG current change (%, negative = inhibition) at 10uM [%]
CCN(CC)S(=O)(=O)c1ccc(N2CCOCC2)c(NC(=O)c2ccc(NC(C)=O)cc2)c1	-0.15
CCOCCCn1c(=NC(C)=O)c(C#N)cc2c(=O)n3cccc(C)c3nc21	-41.8
COCCNC(=O)/C(C#N)=C/c1ccc(O)c([N+](=O)[O-])c1	14.7
Cc1ccccc1-n1nc(C)c2c(C(=O)NN)cc(-c3ccncc3)nc21	38.5
COc1ccccc1CN1CCN(C(=O)c2cccc3ccccc23)CC1	3.48
Cl.O=C(CN1CCN(c2ccc(F)cc2)CC1)N1CCC(Cc2ccccc2)CC1	-30.3
O=C(Nc1ccccc1OC(F)F)c1cc2c(s1)CCC2	-16.4
Cc1nc2ccccc2c(=O)n1NC(=O)C1CC1	16.3
Cc1ccc(S(=O)(=O)NCC(C)n2nc(C)nc2C)cc1 (stereo not drawn)	-0.542
O=C(/C=C/c1ccco1)N1CCN(C/C=C/c2ccccc2)CC1	-58.8
Cc1cccc(CNC(=O)c2ccc3c(c2)N(C)CCS3)c1	-59.4
O=C(CSc1nccn(-c2ccc(Br)cc2)c1=O)NC1CCCC1	13.7
Cc1nc2sc(C(c3cccs3)N3CCN(Cc4ccccc4)CC3)c(O)n2n1 (stereo not drawn)	-81.2
O=C(Nc1ccc2c(c1)CCC2)c1ccccc1	9.66
Cc1ccc(S(=O)(=O)NCCC(=O)NCc2ccccn2)cc1	11.1
Fc1ccc(Cn2nnnc2C(c2cccs2)N2CCN(C3CCCCC3)CC2)cc1 (stereo not drawn)	-66.4
Cc1ccc(OCC(=O)N(Cc2cccs2)C2CCS(=O)(=O)C2)cc1 (stereo not drawn)	-8.3
CCOC(=O)c1c(CN2CCOCC2)n(-c2ccccc2)c2cc(Br)c(O)c(CN(C)C)c12	-42.3
CCOCCCn1c(=NC(=O)c2ccc(OC)c(OC)c2)c(C#N)cc2c(=O)n3cccc(C)c3nc21	-63.4
C/C(Cn1nc([N+](=O)[O-])cc1C)=N\NC(=O)COc1ccccc1[N+](=O)[O-]	-17.4
CCOC(=O)Cc1nnc(NC(=O)CSc2ccccc2)s1	7.53
